# Results filed as inconclusive are left out. Activity calls are given as the source filed them. The call rests on the fitted dose curve; in most records, active means well fitted inhibition curve with a large enough effect; inconclusive means small, poorly fitted or top-dose-only effect; inactive means flat fitted curve, though single readings scatter.
# Target: Calcium and integrin-binding protein 1 (Homo sapiens) (UniProt Q99828)
# Test: Primary qHTS for Identification of Calcium Integrin Binding Protein 1 (CIB1) Competitor (AID 1508620);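 further: GST tagged CIB1 binding a fluorescein labelled alphaIIb integrin peptide tracer; top concentration of the series differs between compounds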
# Details: CIB1-GST / FITC-alphaIIb peptide fluorescence polarization; series mostly up to 57.7 µM
# Summary of the method: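 CIB1-GST (1 uM final) and compound incubated 15 min at room temperature before adding FITC-alphaIIb peptide tracer (100 nM final). Competition for binding read by fluorescence polarization (ex 480, em 540) after another 15 min at room temperature.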
# Chain of Calcium and integrin-binding protein 1 (Homo sapiens) (Q99828 whole entry, looked up): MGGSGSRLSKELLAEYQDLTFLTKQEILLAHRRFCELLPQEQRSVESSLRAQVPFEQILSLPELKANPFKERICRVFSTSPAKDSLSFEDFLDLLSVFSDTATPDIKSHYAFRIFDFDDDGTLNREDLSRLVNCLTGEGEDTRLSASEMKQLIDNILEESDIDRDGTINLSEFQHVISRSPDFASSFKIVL
row,Structure (SMILES),outcome
1,COc1ccc2c(c1)[C@]13CCCCC1C(C2)N(C)CC3 (stereo partly drawn),inactive
2,O=C1CCC[C@@H]2[C@H]3CCCN4CCC[C@@H](CN12)[C@@H]34,inactive
3,C=C1C[C@H]2[C@H]3CCC(=O)[C@@]3(C)CC[C@@H]2[C@@]2(C)C=CC(=O)C=C12,inactive
4,C[C@]12CCC(=O)C(O)=C1CC[C@@H]1[C@H]3CCC(=O)[C@@]3(C)CC[C@@H]12,inactive
5,CN1CCN(c2ccc([N+](=O)[O-])c3no[n+]([O-])c23)CC1,inactive
6,COc1ccc(C(=O)c2c(C)n(CCN3CCOCC3)c3cc(I)ccc23)cc1,inactive
7,O=C1C=CC[C@@H]2[C@H]3CCCN4CCC[C@@H](CN12)[C@@H]34,inactive
8,O=C(N[C@@H](COc1ccc2[nH]c(=O)[nH]c2c1)c1ccccc1)c1cccn(Cc2ccc(F)c(F)c2)c1=O,inactive
9,Clc1ccccc1C(c1ccccc1)(c1ccccc1)n1cccn1,inactive
10,O=c1cccc2n1CC1CNC[C@H]2C1,inactive
11,c1ccc(CCCN2CCN(CCOC(c3ccccc3)c3ccccc3)CC2)cc1,inactive
12,COC[C@H]1OC(=O)c2coc3c2[C@@]1(C)C1=C(C3=O)[C@@H]2CC[C@H](O)[C@@]2(C)C[C@@H]1OC(C)=O,inactive
13,COc1ccc2c(c1)CN(C)CC2c1ccc(Cl)c(Cl)c1 (stereo not drawn),inactive
14,C[C@]12COC(=O)C[C@@H]1CC[C@@H]1[C@H]2CC[C@@]2(C)[C@H]1CC[C@]2(C)O,inactive
15,Cc1nc(-c2ccc(-c3ccc(C(=O)N4CCc5cc6c(cc54)C4(CCN(C)CC4)CO6)cc3)c(C)c2)no1,inactive
16,CC(=O)Nc1ccc(OC[C@](C)(O)C(=O)Nc2ccc([N+](=O)[O-])c(C(F)(F)F)c2)cc1,inactive
17,CCCC[N+]1(C)[C@H]2CC(OC(=O)[C@H](CO)c3ccccc3)C[C@H]1[C@H]1O[C@H]12 (stereo partly drawn),inactive
18,CCCCCC[C@H]1C(=O)O[C@H](C)[C@H](NC(=O)c2cccc(NC=O)c2O)C(=O)O[C@@H](C)[C@@H]1OC(=O)CC(C)C,inactive
19,COC1=C[C@@H]2[C@@H]3Cc4ccc(OC)c(O)c4[C@]2(CCN3C)CC1=O,inactive

row,Structure (SMILES),outcome
1,O=[N+]([O-])c1ncc[nH]1,inactive
2,O=c1[nH]c2ccc(Cl)cc2c(N[C@@H]2CN3CCC2CC3)c1-c1nc2ccccc2[nH]1,inactive
3,CCCN1CCO[C@@H]2c3cc(O)ccc3OC[C@@H]21,inactive
4,N=c1c2c(-c3ccccc3)c(-c3ccccc3)n(Cc3ccccc3)c2ncn1C1CCC(O)CC1 (stereo not drawn),inactive
5,CN[C@@H]1Cc2cccc3[nH]c(=O)n(c23)C1,inactive
6,COc1cc2cc(c1Cl)N(C)C(=O)C[C@H](OC(=O)C(C)C)[C@]1(C)O[C@H]1[C@H](C)[C@@H]1C[C@@](O)(NC(=O)O1)[C@H](OC)C=CC=C(C)C2,inactive
7,CC(C)(C)c1cc(C=C(C#N)C#N)cc(Br)c1O,inactive
8,C#CC1(O)CCC2C3CCC4=CC(=O)CCC4(C)C3CCC21C (stereo not drawn),inactive
9,CC(N[C@H]1C[C@H]1c1ccccc1)c1ccc2c(c1)OCCO2 (stereo partly drawn),inactive
10,Cc1ccccc1-n1c(Cn2cnc3c(N)ncnc32)nc2cccc(C)c2c1=O,inactive
11,CCNC(=O)C[C@@H]1N=C(c2ccc(Cl)cc2)c2cc(OC)ccc2-n2c(C)nnc21,inactive
12,C/C=C(/C)C(=O)O[C@H]1C(C)=C2[C@H]([C@@H]1OC(=O)CCCCCCC)[C@@](C)(OC(C)=O)C[C@H](OC(=O)CCC)[C@@]1(O)[C@H]2OC(=O)[C@@]1(C)O,inactive
13,COc1cccc2c1[C@]13CCN(CC4CC4)[C@H](C2)[C@]1(OC)CCC(=O)C3,inactive
14,CC=C(C)C(=O)N[C@@H](c1ccccc1)[C@@H](O)C(=O)O[C@H]1C[C@@]2(O)[C@@H](OC(=O)c3ccccc3)[C@@H]3[C@]4(OC(C)=O)CO[C@@H]4C[C@H](O)[C@@]3(C)C(=O)[C@H](OC(C)=O)C(=C1C)C2(C)C,inactive
15,COc1ccc(C(c2ccc(OC)cc2)C(Cl)(Cl)Cl)cc1,inactive
16,CC(C)N(CCNC(=O)CN1CCCC1=O)C(C)C,inactive
17,CCNC(=O)CC1N=C(c2ccc(Cl)cc2)c2cc(OC)ccc2-n2c(C)nnc21 (stereo not drawn),inactive
18,CCOC(=O)Nc1ccc(NCc2ccc(F)cc2)cc1N,inactive
19,CC(C)(O)C=CC(=O)[C@](C)(O)[C@H]1[C@H](O)C[C@]2(C)[C@@H]3CC=C4[C@@H](C=C(O)C(=O)C4(C)C)[C@]3(C)C(=O)C[C@@]12C,inactive
